In paper PMC5540273 (PLoS ONE, 2017):

Columns and labels:
Conditions in all cases: concentration: 1 μM,replicates: in singlicate; n = 1
RIOK1 = tested on: RIOK1
RIOK2 = tested on: RIOK2
RIOK3 = tested on: RIOK3
RIPK1 = tested on: RIPK1
RIPK2 = tested on: RIPK2
RIPK4 = tested on: RIPK4
RIPK5 = tested on: RIPK5
ROCK1 = tested on: ROCK1
ROCK2 = tested on: ROCK2
ROS1 = tested on: ROS1
[1] = tested on: RPS6KA4(Kin.Dom.1-N-terminal)
[2] = tested on: RPS6KA4(Kin.Dom.2-C-terminal)
[3] = tested on: RPS6KA5(Kin.Dom.1-N-terminal)
[4] = tested on: RPS6KA5(Kin.Dom.2-C-terminal)
[5] = tested on: T1, RSK1(Kin.Dom.1-N-terminal)
T1 construct: gene RPS6KA1

[6] = tested on: T2, RSK1(Kin.Dom.2-C-terminal)
T2 construct: gene RPS6KA1

[7] = tested on: T3, RSK2(Kin.Dom.1-N-terminal)
T3 construct: gene RPS6KA3

[8] = tested on: T4, RSK2(Kin.Dom.2-C-terminal)
T4 construct: gene RPS6KA3

[9] = tested on: T5, RSK3(Kin.Dom.1-N-terminal)
T5 construct: gene RPS6KA2

[10] = tested on: T6, RSK3(Kin.Dom.2-C-terminal)
T6 construct: gene RPS6KA2
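Further: KINOMEscan kinase panel screen.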

Compound	%Inh (RIOK1) [%]	%Inh (RIOK2) [%]	%Inh (RIOK3) [%]	%Inh (RIPK1) [%]	%Inh (RIPK2) [%]	%Inh (RIPK4) [%]	%Inh (RIPK5) [%]	%Inh (ROCK1) [%]	%Inh (ROCK2) [%]	%Inh (ROS1) [%]	%Inh [1] [%]	%Inh [2] [%]	%Inh [3] [%]	%Inh [4] [%]	%Inh [5] [%]	%Inh [6] [%]	%Inh [7] [%]	%Inh [8] [%]	%Inh [9] [%]	%Inh [10] [%]
Cn1ccc2ncnc(Oc3ccc(NC(=O)Nc4cnn(C(C)(C)C)c4)c(Cl)c3)c21	4	29	0	12	40	0	0	6	0	0	0	5	32	0	0	27	11	0	0	9
O=C(Nc1cccc(C(F)(F)F)c1)c1cccc(Oc2ccc3nccn3n2)c1	0	0	15	1	0	17	7	33	22	6	9	0	8	0	25	0	10	48	23	68
Cc1ccc(CC(=O)N2CCc3cc(-c4cn(C)c5ncnc(N)c45)ccc32)cc1 [GSK2634758]	25	0	0	100	76	0	62	0	21	9	16	0	3	0	9	4	0	4	7	0
COC(=O)c1cccc(NC(=O)NC2CCN(c3ccnc(NCc4ccc(F)cc4)n3)CC2)c1 [GSK1379860]	22	0	6	0	0	5	0	25	19	8	7	0	7	0	18	0	0	9	3	0
CNC(=O)c1ccccc1Nc1nc(Nc2cccc(CS(C)(=O)=O)c2)ncc1C.O=CO [GSK1520489]	97.9	89	91.8	21	30	98	65	89	75	90	95.7	0	43	0	96.5	43	99.9	12	99	0
CC(C)c1nc(-c2cccc(NS(=O)(=O)c3ccccc3)c2)c(-c2ccnc(Nc3ccc4c(c3)CN(C)CC4)n2)s1 [GSK1649598]	18	0	24	0	98.7	36	8	0	0	0	33	0	4	0	73	44	10	0	15	0
Cl.Cl.NC[C@H](CC1CCCCC1)NC(=O)c1ccc(-c2ccnc3[nH]ccc23)s1 [GSK1581428]	100	45	90.1	0	0	0	0	100	98.9	26	82	79	84	67	23	12	83	0	57	21
O=C(Nc1ccccc1)c1cccc(Oc2ccc3nccn3n2)c1	0	11	8	15	0	26	0	34	0	0	0	10	0	16	0	100	9	46	24	0
Cl.c1ccc(Oc2ccc(Nc3ccnc4cc(-c5ccc(CN6CCNCC6)o5)ccc34)cc2)nc1 [GW567142]	0	0	0	0	95.5	0	4	5	32	0	0	0	0	14	2	16	0	0	0	9
Nc1nccc(-c2ccc3c(N)n[nH]c3c2)n1 [GSK1034945]	96.5	52	91.2	3	14	77	0	–	56	0	0	81	7	62	4	32	29	22	31	1
C[C@@H](Oc1cc(-n2cnc3cc(-c4ccncc4)ccc32)sc1C(N)=O)c1ccccc1Cl [GSK479719]	94.1	9	100	0	17	8	37	3	49	8	46	0	9	0	11	7	42	4	30	21
NC(=O)Nc1sc(-c2ccc(F)cc2)cc1C(N)=O [GW789449]	99.4	37	98.5	0	0	79	69	14	0	0	46	7	0	0	54	33	68	45	21	7
Cc1ccc2c(-c3ccnc(Nc4ccc(C(F)(F)F)cc4)n3)cnn2n1 [GW819776]	17	84	22	29	17	10	27	54	0	41	28	0	0	0	19	8	53	0	0	7
Cn1ccc2ncnc(Oc3ccc(NC(=O)Nc4cc(C(C)(C)C)on4)c(Cl)c3)c21	2	29	1	15	83	12	11	3	0	46	0	13	0	6	0	17	16	1	0	8
COc1cc(Nc2nccc(N3CCC(NC(=O)c4cccc(C#N)c4)C3)n2)cc(OC)c1OC (stereo not shown) [GSK1379751]	90.2	0	89	0	25	32	0	10	35	9	0	0	0	34	17	0	0	0	4	0
OCCn1cc(-c2cnc3nnn(Cc4ccc5ncccc5c4)c3n2)cn1	0	0	19	0	0	0	0	0	0	0	1	0	0	2	9	0	0	0	0	0
c1ccc(Oc2ccc(Nc3ccnc4ccc(-c5ccccn5)cc34)cc2)cc1 [GW407034]	16	5	0	0	95.7	16	31	11	0	10	11	0	3	0	10	0	7	8	19	0
O=C(NCC1CC1)c1ccc(-c2cc(C(=O)NC3CC3)ccc2F)cc1 [GW810445]	1	0	0	0	0	0	0	58	9	0	7	0	0	7	0	3	0	0	0	0
COc1cccc(CNC(=O)NC2CCN(c3ccnc(Nc4cc(OC)c(OC)c(OC)c4)n3)C2)c1 (stereo not shown) [GSK1379765]	63	0	56	17	0	40	5	67	76	48	1	0	0	0	17	0	7	29	22	1
